# Laboratory results: the supplement of paper PMC12350171
# Where a name gives a salt, the structure may show the parent alone. A number with no mark means an inactive call.
# Experiments:
# Details in all cases: 20 µM
# [1] = test system: Salmonella enterica typhimurium; experiment: growth AUC normalised to DMSO control (fraction of control); higher = less growth inhibition, active = hit call of the paper
# In short: (§1)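 After two anaerobic passages, pathogens were added at a starting OD578 of 0.01 to pre-reduced mGAM plates holding compound at 20 μM with 1% DMSO; hemin and NAD were supplemented for Haemophilus parainfluenzae. Sealed with breathable membranes, plates were read at OD578 hourly for 24 h, in three biological replicates. The trapezoidal rule, applied up to the exponential-to-stationary transition, gave the growth-curve AUC, which was normalised to DMSO controls on the same plate.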
# Shigella flexneri = experiment: as above
# In short: as §1
# Vibrio cholerae = experiment: as above
# In short: as §1
# [2] = test system: Yersinia pseudotuberculosis; experiment: as above
# In short: as §1
# P. vulgatus RND KO = experiment: growth AUC normalised to DMSO control (median) (fraction of control); higher = less growth inhibition, active = hit call of the paper
# In short: (§2)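 For normalised area under the curve, growth curves were truncated at entry into stationary phase, integrated by the trapezoidal rule and divided against vehicle wells on the same plate. The curves came from strains passaged twice overnight without oxygen and then grown in mGAM in 96-well plates at a starting OD578 of 0.01. Each well held an approved-drug library compound at 20 μM with 1% DMSO, and OD578 was read hourly for 24 h in an anaerobic incubator. Values are medians of three biological replicates.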
# P. vulgatus WT = experiment: as above
# In short: as §2
# [3] = test system: S. enterica typhimurium WT; experiment: as above
# In short: as §2
# [4] = test system: S. enterica typhimurium tolC KO; experiment: as above
# In short: as §2
# 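Throughout, for growth AUC normalised to DMSO control (median): active when median AUC fell below 0.1.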
SMILES,growth AUC normalised to DMSO control [1],growth AUC normalised to DMSO control (Shigella flexneri),growth AUC normalised to DMSO control (Vibrio cholerae),growth AUC normalised to DMSO control [2],growth AUC normalised to DMSO control (P. vulgatus RND KO),growth AUC normalised to DMSO control (P. vulgatus WT),growth AUC normalised to DMSO control [3],growth AUC normalised to DMSO control [4]
CC(Cc1cccc(C(F)(F)F)c1)NCCOC(=O)c1ccccc1 (stereo not given) [Benfluorex],0.94,0.968,0.869 (active),1.01,0.956,0.975,0.986,0.98
CC(C)(C#N)c1cc(Cn2cncn2)cc(C(C)(C)C#N)c1 [Anastrozole],1.02,1.07,1.04,0.696,1.09,1.06,0.991,0.996
CNC(=O)c1c(I)c(C(=O)NCC(=O)Nc2c(I)c(C(=O)O)c(I)c(C(=O)NCCO)c2I)c(I)c(N(C)C(C)=O)c1I [Ioxaglic acid],0.968,0.993,1.01,0.964,1.01,1,0.997,0.994
CC(=O)O[C@@]12CO[C@@H]1C[C@H](O)[C@@]1(C)C(=O)[C@H](O)C3=C(C)[C@@H](OC(=O)[C@H](O)[C@@H](NC(=O)OC(C)(C)C)c4ccccc4)C[C@@](O)([C@@H](OC(=O)c4ccccc4)[C@H]21)C3(C)C [Docetaxel],0.995,0.982,1.07,1.04,0.904,0.92,1,1
Cc1c(Cl)cccc1Nc1ncccc1C(=O)O [Clonixin lysinate],1,0.989,0.94,1,0.979,1,1.02,0.954
CCCC(=O)Nc1ccc(OCC(O)CNC(C)C)c(C(C)=O)c1 (stereo not given) [Acebutolol hydrochloride],1,0.995,1.01,1.01,1.01,1.01,1,1.01
C[C@]12CCC(=O)C=C1CC[C@@H]1[C@@H]2C(=O)C[C@@]2(C)[C@H]1CC[C@]2(O)C(=O)CO [Cortisone],0.993,0.945,0.983,0.982,0.994,1,1,0.995
O=C(N/N=C/c1ccc([N+](=O)[O-])o1)c1ccc(O)cc1 [Nifuroxazide],0.866 (active),0.189 (active),0.623 (active),0.96,0.883,0.861,0.924,0.862
CC(C(=O)O)c1ccc(C(=O)c2ccccc2)s1 (stereo not given) [Tiaprofenic acid],1,1.01,0.978,1.01,1.02,1.05,1,0.992
CC(=O)[C@H]1CC[C@H]2[C@@H]3C[C@H](C)C4=CC(=O)CC[C@]4(C)[C@H]3[C@@H](O)C[C@]12C [Medrysone],0.994,0.962,0.974,0.991,0.997,1.02,1.01,0.976
CC(C)C(=O)Nc1ccc([N+](=O)[O-])c(C(F)(F)F)c1 [Flutamide],1.01,1.04,1.01,0.988,1,1.01,0.985,0.96
CC[C@@]1(O)C(=O)OCc2c1cc1n(c2=O)Cc2cc3c(CN(C)C)c(O)ccc3nc2-1 [Topotecan],1.05,1.04,1.03,1.02,1.01,1.02,1.02,0.983
CN1[C@@H]2CC[C@H]1C[C@@H](OC(=O)c1c[nH]c3ccccc13)C2 [Tropisetron hydrochloride],1.01,0.997,1.01,1,1.01,1.02,1.01,1
O=C(O)/C=C/c1ccc(Cn2ccnc2)cc1 [Ozagrel hydrochloride],1.02,1.02,0.995,1.01,1.02,1.05,1,1
CN(C)CC/C=C1/c2ccccc2COc2ccc(CC(=O)O)cc21 [Olopatadine hydrochloride],1.02,0.963,1.03,1.02,0.99,0.984,0.992,0.992
CC(N/C(=N\C#N)Nc1ccncc1)C(C)(C)C (stereo not given) [Pinacidil monohydrate],0.991,1,0.998,0.982,1.07,1.06,1.01,0.976
CCN(CC)C(=O)/C(C#N)=C/c1cc(O)c(O)c([N+](=O)[O-])c1 [Entacapone],1.02,1.04,1.07,0.998,0.987,0.996,0.997,1
COCCOC(=O)C1=C(C)NC(C)=C(C(=O)OC/C=C/c2ccccc2)C1c1cccc([N+](=O)[O-])c1 (stereo not given) [Cilnidipine],1.01,1.01,1.03,0.976,0.989,0.98,1.01,1.01
Nc1ccn([C@H]2CC[C@@H](CO)O2)c(=O)n1 [Zalcitabine],1.02,1.02,1.06,1.04,1.04,1.06,1,1.01
Cc1scc2c1N(C(=O)CN1CCN(C)CC1)c1ccccc1NC2=O [Telenzepine dihydrochloride],1.02,1.01,1.01,0.993,0.995,0.983,1.01,0.999
NC(=O)NC1NC(=O)NC1=O (stereo not given) [Allantoin],1,0.996,1.05,0.989,0.999,1.01,0.994,0.998
COc1ccc([C@@H]2Sc3ccccc3N(CCN(C)C)C(=O)[C@@H]2OC(C)=O)cc1 [Diltiazem hydrochloride],0.998,0.969,1,1.01,0.99,1,0.995,0.973
CN1C(=O)OC(C)(C)C1=O [Trimethadione],0.996,0.943,0.982,0.992,0.971,0.977,0.999,1
C#C[C@]1(OC(C)=O)CC[C@H]2[C@@H]3CCC4=C[C@@H](OC(C)=O)CC[C@@H]4[C@H]3CC[C@@]21C [Ethynodiol diacetate],0.971,0.988,0.963,0.986,0.922,0.954,0.997,0.941
CC#C[C@]1(O)CC[C@H]2[C@@H]3CCC4=CC(=O)CCC4=C3[C@@H](c3ccc(N(C)C)cc3)C[C@@]21C [Mifepristone],1.01,0.988,0.994,1.01,0.93,0.954,0.999,0.92
CC(=O)[C@H]1CC[C@H]2[C@@H]3CC=C4C[C@@H](O)CC[C@]4(C)[C@H]3CC[C@]12C [Pregnenolone],1,0.985,0.996,1,1.02,1.02,0.993,0.954
O=C(N[C@H](CO)[C@H](O)c1ccc([N+](=O)[O-])cc1)C(Cl)Cl [Chloramphenicol],0.00522 (active),0.0276 (active),0.0386 (active),0.0352 (active),0.018 (active),0.0107 (active),0.00734 (active),0.00302 (active)
Nc1nc(NC2CC2)c2ncn([C@H]3C=C[C@@H](CO)C3)c2n1 [Abacavir sulfate],1.01,0.989,0.989,0.971,0.989,1.01,1.01,1
CC(C)(C)NCC(O)COc1cccc2c1CC(O)C(O)C2 (stereo not given) [Nadolol],0.99,0.999,1,1,1.02,1.01,1,1
"CCc1cc(Cl)c(OC)c(C(=O)NC[C@@H]2CCCN2CC)c1O [(S,-) Eticlopride hydrochloride]",1,1.01,0.922,0.986,1.06,1.03,1,0.947
